# Reference: the supplement of paper PMC9492666
# Structures can show the parent of a compound that is named as a salt.
# Tests used:
# HCC1937 = assay: relative cell viability, compound + erastin, vs DMSO (fraction of DMSO control); higher = less growth inhibition; details: 72 h
# MDA-MB-231 = assay: as above; details: 72 h
# 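Note: viability read by CCK-8 kit in 96-well plates, part of a combination screen pairing lipid-metabolism-targeting compounds with erastin.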
Compound,relative cell viability (HCC1937),relative cell viability (MDA-MB-231)
O=C(CCCCCCCC(=O)NCCO)NCCO [Adelmidrol] + CCOc1ccccc1-n1c(C(C)N2CCN(C(=O)COc3ccc(Cl)cc3)CC2)nc2ccccc2c1=O [erastin],0.701,0.73
O=C(O)Cn1nnc(-c2cc(N3CCC(Oc4cc(F)ccc4Br)CC3)no2)n1 + CCOc1ccccc1-n1c(C(C)N2CCN(C(=O)COc3ccc(Cl)cc3)CC2)nc2ccccc2c1=O [erastin],0.529,0.679
CCCCCCCCCCCCCCOc1ccc(C(=O)OCC(=O)N(C)CC(=O)OCC)o1 [Olumacostat Glasaretil] + CCOc1ccccc1-n1c(C(C)N2CCN(C(=O)COc3ccc(Cl)cc3)CC2)nc2ccccc2c1=O [erastin],0.549,0.477
C[N+](C)(C)CC(O)CC(=O)[O-] (stereo not drawn) [L(-)-Carnitine] + CCOc1ccccc1-n1c(C(C)N2CCN(C(=O)COc3ccc(Cl)cc3)CC2)nc2ccccc2c1=O [erastin],0.781,0.91
CCCCCCCCCCCCC/C=C/[C@@H](O)[C@@H](N)CO + CCOc1ccccc1-n1c(C(C)N2CCN(C(=O)COc3ccc(Cl)cc3)CC2)nc2ccccc2c1=O [erastin],0.248,0.363
Nc1ncnc2c1ncn2C1OC(COP(=O)(O)O)C(O)C1O (centres undefined) [Adenosine 5'-monophosphate monohydrate] + CCOc1ccccc1-n1c(C(C)N2CCN(C(=O)COc3ccc(Cl)cc3)CC2)nc2ccccc2c1=O [erastin],0.97,1.07
O=C(OC(C(F)(F)F)C(F)(F)F)N1CCN(Cc2ccc(C(F)(F)F)cc2N2CCCC2)CC1 + CCOc1ccccc1-n1c(C(C)N2CCN(C(=O)COc3ccc(Cl)cc3)CC2)nc2ccccc2c1=O [erastin],0.583,0.74
CN(C)CCOC(=O)COc1ccc(Cl)cc1 [Meclofenoxate hydrochloride] + CCOc1ccccc1-n1c(C(C)N2CCN(C(=O)COc3ccc(Cl)cc3)CC2)nc2ccccc2c1=O [erastin],0.693,0.81
O=C(Nc1ccccc1)c1cc([N+](=O)[O-])ccc1Cl + CCOc1ccccc1-n1c(C(C)N2CCN(C(=O)COc3ccc(Cl)cc3)CC2)nc2ccccc2c1=O [erastin],0.71,0.706
O=C1c2cccc(O)c2C(=O)c2c(O)cccc21 [Antrapurol] + CCOc1ccccc1-n1c(C(C)N2CCN(C(=O)COc3ccc(Cl)cc3)CC2)nc2ccccc2c1=O [erastin],0.735,0.903
Cc1c2c(=O)n(-c3ccccc3Cl)[nH]c2cc(=O)n1Cc1ccccn1 + CCOc1ccccc1-n1c(C(C)N2CCN(C(=O)COc3ccc(Cl)cc3)CC2)nc2ccccc2c1=O [erastin],0.72,0.784
CCCCCCCCCCCC1=C(O)C(=O)C=C(O)C1=O [Embelin] + CCOc1ccccc1-n1c(C(C)N2CCN(C(=O)COc3ccc(Cl)cc3)CC2)nc2ccccc2c1=O [erastin],0.72,0.575
CC(C)(Oc1ccc(C(=O)c2ccc(Cl)cc2)cc1)C(=O)O [Fenofibric acid] + CCOc1ccccc1-n1c(C(C)N2CCN(C(=O)COc3ccc(Cl)cc3)CC2)nc2ccccc2c1=O [erastin],0.677,0.915
CCCC[S+]([O-])c1sc2nc(-c3cccs3)cc(-c3ccccc3)c2c1N (centres undefined) + CCOc1ccccc1-n1c(C(C)N2CCN(C(=O)COc3ccc(Cl)cc3)CC2)nc2ccccc2c1=O [erastin],0.72,0.715
O=C(O)CC[C@H](O)C(=O)O [L-2-Hydroxyglutaric acid disodium] + CCOc1ccccc1-n1c(C(C)N2CCN(C(=O)COc3ccc(Cl)cc3)CC2)nc2ccccc2c1=O [erastin],0.747,0.701
CC(C)c1c(C(=O)Nc2ccccc2)c(-c2ccccc2)c(-c2ccc(F)cc2)n1CC[C@@H](O)C[C@@H](O)CC(=O)O [Atorvastatin Calcium] + CCOc1ccccc1-n1c(C(C)N2CCN(C(=O)COc3ccc(Cl)cc3)CC2)nc2ccccc2c1=O [erastin],0.357,0.337
O=S(=O)(O)c1ccc2cc(N=Nc3cc(S(=O)(=O)O)c4cccnc4c3O)ccc2c1 + CCOc1ccccc1-n1c(C(C)N2CCN(C(=O)COc3ccc(Cl)cc3)CC2)nc2ccccc2c1=O [erastin],0.741,0.595
CCCCCCCCCc1ccc(B(O)O)cc1 [4-Nonylphenylboronic acid] + CCOc1ccccc1-n1c(C(C)N2CCN(C(=O)COc3ccc(Cl)cc3)CC2)nc2ccccc2c1=O [erastin],0.9,0.358
CC(C)[C@H](N=C(NS(=O)(=O)c1ccc(Cl)cc1)N1C[C@H](c2ccccc2)C(c2ccc(Cl)cc2)=N1)C(N)=O + CCOc1ccccc1-n1c(C(C)N2CCN(C(=O)COc3ccc(Cl)cc3)CC2)nc2ccccc2c1=O [erastin],0.483,0.429

Compound,relative cell viability (HCC1937),relative cell viability (MDA-MB-231)
O=c1cc(-c2ccc(O)c(-c3c(O)cc(O)c4c(=O)cc(-c5ccc(O)cc5)oc34)c2)oc2cc(O)cc(O)c12 [Amentoflavone] + CCOc1ccccc1-n1c(C(C)N2CCN(C(=O)COc3ccc(Cl)cc3)CC2)nc2ccccc2c1=O [erastin],0.438,0.715
O=C(O)c1ccnc(N2CC(O)(c3ccc(OCc4c(-c5c(Cl)cccc5Cl)noc4C4CC4)cc3Cl)C2)c1 [Cilofexor] + CCOc1ccccc1-n1c(C(C)N2CCN(C(=O)COc3ccc(Cl)cc3)CC2)nc2ccccc2c1=O [erastin],0.577,0.692
Cc1cnc(C(=O)NCCc2ccc(S(=O)(=O)NC(=O)NC3CCCCC3)cc2)cn1 [Glipizide] + CCOc1ccccc1-n1c(C(C)N2CCN(C(=O)COc3ccc(Cl)cc3)CC2)nc2ccccc2c1=O [erastin],0.732,0.843
N#Cc1ccc(Oc2cccc(NC(=O)Nc3ccc(Cl)c(C(F)(F)F)c3)c2)cc1 + CCOc1ccccc1-n1c(C(C)N2CCN(C(=O)COc3ccc(Cl)cc3)CC2)nc2ccccc2c1=O [erastin],0.0713,0.127
CC1=C(C)C(=O)C(C(CCCCCC(=O)O)c2ccccc2)=C(C)C1=O (centres undefined) [Seratrodast] + CCOc1ccccc1-n1c(C(C)N2CCN(C(=O)COc3ccc(Cl)cc3)CC2)nc2ccccc2c1=O [erastin],0.851,0.567
CCCCCCCCCCCCCCCC(=O)NCCO [Palmidrol] + CCOc1ccccc1-n1c(C(C)N2CCN(C(=O)COc3ccc(Cl)cc3)CC2)nc2ccccc2c1=O [erastin],0.91,0.938
COc1cc([C@@H]2Oc3c(O)cc([C@H]4Oc5cc(O)cc(O)c5C(=O)[C@@H]4O)cc3[C@H]2CO)ccc1O [Silychristin] + CCOc1ccccc1-n1c(C(C)N2CCN(C(=O)COc3ccc(Cl)cc3)CC2)nc2ccccc2c1=O [erastin],0.584,0.685
CCC(=O)O[C@]1(C(=O)SCF)[C@H](C)C[C@H]2[C@@H]3C[C@H](F)C4=CC(=O)C=C[C@]4(C)[C@@]3(F)[C@@H](O)C[C@@]21C [Fluticasone propionate] + CCOc1ccccc1-n1c(C(C)N2CCN(C(=O)COc3ccc(Cl)cc3)CC2)nc2ccccc2c1=O [erastin],0.967,0.545
Nn1nnc2ccccc21 [1-Aminobenzotriazole] + CCOc1ccccc1-n1c(C(C)N2CCN(C(=O)COc3ccc(Cl)cc3)CC2)nc2ccccc2c1=O [erastin],0.76,0.73
CCOc1cc(CC(=O)N[C@@H](CC(C)C)c2ccccc2N2CCCCC2)ccc1C(=O)O [Repaglinide] + CCOc1ccccc1-n1c(C(C)N2CCN(C(=O)COc3ccc(Cl)cc3)CC2)nc2ccccc2c1=O [erastin],0.711,0.566
O=P(O)(O)OC(CO)CO [β-Glycerol phosphate disodium salt pentahydrate] + CCOc1ccccc1-n1c(C(C)N2CCN(C(=O)COc3ccc(Cl)cc3)CC2)nc2ccccc2c1=O [erastin],0.614,0.527
CCCCCCS(=O)(=O)NC(=O)c1ccc(CSCc2ccc(-c3ccccc3)cc2)cc1 + CCOc1ccccc1-n1c(C(C)N2CCN(C(=O)COc3ccc(Cl)cc3)CC2)nc2ccccc2c1=O [erastin],0.705,0.733
CCc1c(C(=O)C(N)=O)c2c(OCC(=O)O)cccc2n1Cc1ccccc1 [Varespladib] + CCOc1ccccc1-n1c(C(C)N2CCN(C(=O)COc3ccc(Cl)cc3)CC2)nc2ccccc2c1=O [erastin],0.547,0.652
C=C(C)[C@@H]1CC[C@]2(CO)CC[C@]3(C)[C@H](CC[C@@H]4[C@@]5(C)CC[C@H](O)C(C)(C)[C@@H]5CC[C@]43C)[C@@H]12 [Betulin] + CCOc1ccccc1-n1c(C(C)N2CCN(C(=O)COc3ccc(Cl)cc3)CC2)nc2ccccc2c1=O [erastin],0.524,0.32
N[C@@H](Cc1c[nH]cn1)C(=O)O [histidine] + CCOc1ccccc1-n1c(C(C)N2CCN(C(=O)COc3ccc(Cl)cc3)CC2)nc2ccccc2c1=O [erastin],0.592,0.706
O=C(c1ccc(-c2nc3ccc(F)cc3o2)cc1)N1CCN(C(=O)C2(O)CC2)CC1 + CCOc1ccccc1-n1c(C(C)N2CCN(C(=O)COc3ccc(Cl)cc3)CC2)nc2ccccc2c1=O [erastin],0.588,0.823
Cc1ccc(CN(CC(O)COc2cccc3[nH]ccc23)C(C)(C)C)cc1 (centres undefined) + CCOc1ccccc1-n1c(C(C)N2CCN(C(=O)COc3ccc(Cl)cc3)CC2)nc2ccccc2c1=O [erastin],0.731,0.846
COc1ccc(-n2c(SCCCN3C(=O)c4cccc5cccc(c45)C3=O)nnc2-c2ccncc2)cc1 + CCOc1ccccc1-n1c(C(C)N2CCN(C(=O)COc3ccc(Cl)cc3)CC2)nc2ccccc2c1=O [erastin],0.437,0.658
